Most compounds without a hit are left out; they make up all but 18% or so of the library.
TGFb inhibitor: TGF-b pathway inhibition. HepG2 CAGA-GFP TGF-b/SMAD3 reporter, GFP fluorescence, 18 h; TGF-beta stimulated, 500 pg/mL final. Potency, µM (highest dose often 46.1 µM), inactives show top-dose activity, negative = inhibition, actives largely listed as inhibitors. hit rate 1.2% among 410,000. AID 588855; also: potency is read from the fitted curve at half-maximal effect; % is scaled to controls: 0 for no effect and ±100 for the full control effect; nearly all actives have a fitted effect of over 65% in size
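Smad-responsive CAGA-GFP expression was quantified in HEPG2 cells exposed to compounds and 500 pg/mL final TGF-beta for 18 h at 37 degrees C; unstimulated wells defined full inhibition.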
DT40 TDP1 no CPT: qHTS for Inhibitors of human tyrosyl-DNA phosphodiesterase 1 (TDP1): qHTS in cells in absence of CPT; DT40 Tdp1-/- hTDP1 cells, no CPT, ATP luminescence, 48 h; Potency, µM (titrated, usually from 46.2 µM), for the others: at the highest dose activity change, negative = growth inhibition, most hits filed as inhibitors; hit rate 15% among 420,000; also: potency is read from the fitted curve at half-maximal effect; % is scaled to controls: 0 for no effect and ±100 for the full control effect; nearly all actives have a fitted effect of over 55% in size
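Growth kinetics read by CellTiter-Glo luminescence after ≥48 hr at 37 °C. Cells: DT40 Tdp1-/- stably carrying human TDP1, 400 per well, compound exposure in the absence of CPT (DMSO vehicle).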
DT40 TDP1 CPT: growth inhibition of DT40 Tdp1-/-;hTDP1 cells with camptothecin (screen for TDP1 inhibitors); chicken DT40 Tdp1-/-;hTDP1 cells + 20 nM CPT, ATP luminescence, 48 h; Potency, µM (titrated, usually from 46.2 µM), without a hit: at the highest dose activity change, negative = growth inhibition, actives largely listed as inhibitors; hit rate 12% among 420,000; AID 686979; also: potency is read from the fitted curve at half-maximal effect; % is scaled to controls: 0 for no effect and ±100 for the full control effect; nearly all actives have a fitted effect of over 55% in size
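Chicken DT40 Tdp1-/- cells complemented with human TDP1, 400 cells/well, exposed to compounds plus 20 nM camptothecin for at least 48 h at 37 C; viability read as ATP content by CellTiter-Glo luminescence.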
HepG2 tox: kills HepG2 cells in TGF-b inhibitor counter-screen. AID 588856. Potency, µM (doses to about 46.1 µM), without a hit: at the top dose activity change, negative = cytotoxicity, actives largely listed as cytotoxic. hit rate 0.76% among 410,000. HepG2 CAGA-GFP viability, ATP luminescence, 18 h; also: potency is read from the fitted curve at half-maximal effect
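HepG2 CAGA-GFP cells (1000/well, DMEM with 1% FBS) received compound, then TGF-beta at 500 pg/mL final, and were incubated 18 hours at 37 degrees C. Viability was read by CellTiter-Glo luminescence. Media-only wells were set as complete cell-killing and DMSO as no toxicity.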
IL1B secr inh: blocks inflammasome-driven IL-1 beta release; THP-1 LPS/ATP IL-1B secretion, AlphaLISA, 16 h; hits give low values; activity change, % at 57.5 µM; hit rate 4.7% among 360,000; in the data active = activity change below about -50%; inconclusive = mostly about -30% to -49%; also: % is scaled to controls: 0 for no effect and ±100 for the full control effect
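THP-1 cells pretreated 1 hr with compounds (up to 57.5 uM final), then stimulated with LPS (250 ng/mL final) plus ATP (1.25 mM final); secreted IL-1B measured by AlphaLISA after 16 hr, decreased signal indicating inhibition.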
TDP1 block: TDP1 (human) enzyme inhibition. recombinant TDP1, AlphaScreen DNA substrate cleavage. hit rate 0.28% among 350,000. Q9NUW8. Potency, µM (series often up to 130 µM), for the others: at the top dose activity change, negative = inhibition, actives largely listed as inhibitors; also: potency is read from the fitted curve at half-maximal effect; % is scaled to controls: 0 for no effect and ±100 for the full control effect; nearly all actives have a fitted effect of over 40% in size
Target sequence (Q9NUW8 whole entry, looked up): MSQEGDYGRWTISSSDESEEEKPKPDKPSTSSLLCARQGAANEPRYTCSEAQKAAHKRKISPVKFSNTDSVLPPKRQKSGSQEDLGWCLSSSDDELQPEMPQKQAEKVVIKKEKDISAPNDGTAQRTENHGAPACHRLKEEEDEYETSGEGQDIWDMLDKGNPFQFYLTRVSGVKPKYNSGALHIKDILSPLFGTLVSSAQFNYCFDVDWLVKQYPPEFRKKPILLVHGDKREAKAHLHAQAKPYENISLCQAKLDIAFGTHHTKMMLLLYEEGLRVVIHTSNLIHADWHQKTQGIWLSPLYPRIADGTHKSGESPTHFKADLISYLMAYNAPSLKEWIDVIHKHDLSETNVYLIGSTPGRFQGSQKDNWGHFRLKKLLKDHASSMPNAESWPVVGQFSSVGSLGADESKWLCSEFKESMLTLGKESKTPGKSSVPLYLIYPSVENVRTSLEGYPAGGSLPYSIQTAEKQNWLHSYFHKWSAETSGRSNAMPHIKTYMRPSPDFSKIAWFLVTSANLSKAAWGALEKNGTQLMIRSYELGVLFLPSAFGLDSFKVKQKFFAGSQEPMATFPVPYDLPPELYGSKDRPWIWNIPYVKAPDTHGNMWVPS
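AlphaScreen read-out: signal falls as enzyme removes the 3' tyrosine-FITC from a 5'-biotinylated DNA oligo (15 nM, 5 min, RT). Enzyme was E. coli-made recombinant Tdp1 at 1 nM, exposed to compound for 15 min beforehand; beads 10 ug/ml, 10 min.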
* hit, by the source's call; i = inactive; ? = inconclusive; nt = no result given; ! = a repeat was not active; [ ] = remark or other dose. Unless noted, calls follow the shape of the dose curve; as a rule, active = well fitted curve in the direction sought with a large enough effect; inconclusive = small, poorly fitted or top-dose-only effect, or another doubt; inactive = no such curve, though single readings can be large; an effect the other way counts as inactive or inconclusive.

SMILES | TGFb inhibitor | DT40 TDP1 no CPT | DT40 TDP1 CPT | HepG2 tox | IL1B secr inh | TDP1 block
COC(=O)[C@@]12C[C@@H](CC(=O)NCCc3ccccc3OC)C(=O)N(CCc3ccc(OC)c(OC)c3)C1=CCC(C)(C)C2 | nt | ? | 23µM* | nt | -4 | nt
CC1Oc2ccccc2N(CC(=O)NCCN2CCOCC2)C1=O (configuration not stated) | 10% | 22% | 0% | 4% | 17 | 5%
CCCCC(O)(c1ccccc1)C(CN1CCOCC1)c1ccccc1 (configuration not stated) | -19% | ? | 23µM* | -26% | -5 | nt
CCS(=O)(=O)Nc1cccc(C(=O)CC2(O)C(=O)Nc3ccccc32)c1 (configuration not stated) | 3% | -26% | -10% | 1% | -14 | 2%
CCN(CC)C(=O)[C@H]1C[C@H](CC(=O)NCCCN(C)C)C(=O)N2CCc3c([nH]c4ccc(Cl)cc34)[C@]12C | ? | ? | 18µM* | -42% | -52* | 0%[56.1 µM]
O=C(Cn1[nH]c(=O)c2ccccc2c1=O)N1CC=C(c2ccccc2)CC1 | -8% | 16µM* | 11µM* | -19% | -12 | 4%
O=c1c(O)c(-c2ccccc2)oc2ccc3occc3c12 | nt | 0% | -17% | nt | nt | 2%
COc1cccc(OCc2nc3ccccc3[nH]2)c1 | 3% | ? | 13µM* | -34% | -15 | 4%
COc1ccc(C(NC(=O)c2cccnc2)c2cc(Cl)c3cccnc3c2O)cc1OC (configuration not stated) | ? | 18µM* | 18µM* | -102% | 94 | 8%
CCCCNC(=O)NS(=O)(=O)c1ccc(C(=O)OC(C)C)o1 | 12% | -11% | -6% | -4% | 16 | -2%
O=C(Nc1cccc(-c2cnc3ccccc3n2)c1)C1CC(=O)N(c2ccccc2)C1 (configuration not stated) | -22% | 23µM* | 21µM* | 0% | i | 3%
COc1ccccc1N1CCN(c2ccc(-c3nc(-c4ccccc4)no3)cc2[N+](=O)[O-])CC1 | -6% | 9.2µM* | 12µM* | 7% | nt | 6%
CCOc1ccc(S(=O)(=O)N/N=C2/CC(c3ccccc3)Oc3ccccc32)cc1 (configuration not stated) | -21% | 16µM* | ? | -6% | 0 | 3%
C[C@@]12C(=O)N(c3ccc(C(F)(F)F)cc3)C(=O)N1[C@@H]1c3ccccc3OC[C@@H]1[C@H]2c1ccccc1 | 3% | 10µM* | 7.3µM* | -29% | 0 | nt
O=C(CCSc1nc2ccccc2o1)Nc1ccccc1 | -14% | -25% | 1% | -17% | 17 | nt
CCCn1c(=O)sc2cc(NC(=O)c3ccccc3OCC)ccc21 | -9% | ? | ? | -22% | nt | 0%
CC1(C(=O)NCc2ccccc2Br)CCN1Cc1ccccc1OC(F)F (configuration not stated) | ? | 23µM* | ? | -14% | -54* | nt
Cc1cccc(NC(=O)C2CCN(S(=O)(=O)c3c(C)c(C)cc(C)c3C)CC2)n1 | ? | 16µM* | 15µM* | -2% | -89* | 5%
COc1ccc(NC(=O)C2CCCN(S(=O)(=O)c3ccc4c(c3)CCCN4C(C)=O)C2)cc1 (configuration not stated) | -2% | ? | ? | 1% | 9 | 1%
CCC1CCCCN1C(=O)CSc1nnc(N)s1 (configuration not stated) | 0% | 9% | 4% | 5% | 10 | 0%
N#Cc1ccc(NC(=O)COc2ccc(-n3cnnn3)cc2)cc1 | 3% | -8% | 3% | 6% | -19 | ?
COC(=O)c1ccc2c(c1)C(C)(C)C(/C=C/c1ccccc1O)=[N+]2C | ? | 3.2µM* | 3.2µM* | 6.3µM* | -100* | 12%
CC(C)C(NC(=O)Nc1ccccc1)C(=O)Nc1cccc(S(=O)(=O)N(C)C)c1 (configuration not stated) | 1% | ? | 7% | -7% | -24 | -1%
CCOC(=O)c1cnc2c(C(F)(F)F)cccc2c1N1CCN(C)CC1 | -2% | -23% | -8% | -5% | -12 | nt
CCOc1ccccc1OCCCC(=O)N1CCN(S(=O)(=O)c2ccc(C)cc2C)CC1 | -3% | -57% | 21µM* | -17% | 0 | 0%
SMILES | TGFb inhibitor | DT40 TDP1 no CPT | DT40 TDP1 CPT | HepG2 tox | IL1B secr inh | TDP1 block
Nc1cccc(C(=O)Nc2ccc(N)cc2Cl)c1 | 8% | 0% | -6% | 3% | -16 | 5%
CCCCCNC1=CC(=O)CC(c2ccccc2)C1 (configuration not stated) | ? | 18µM* | ? | -47% | -3 | 2%
CCn1c(=S)[nH]c2cc(S(=O)(=O)N3CCCCC3)ccc21 | 3% | 13µM* | ? | -7% | -28 | 5%
CC(C(=O)Nc1ccc(C#N)cc1)N1CCN(C(=O)C2CC2)CC1 (configuration not stated) | 5% | -27% | -24% | 10% | -1 | 0%
CC(C)N(C(=O)CSc1nc2ccccc2n1Cc1ccccc1)C(C)C | 3% | ? | ? | -2% | 9 | 0%
CCCN(Cc1ccccc1)C(=S)Nc1ccc(OCC)cc1 | -23% | 18µM* | ? | 0% | -58* | 7%
COc1ccc(C(=O)C=Cc2cccs2)c(O)c1 | -3% | ? | ? | -11% | -54* | nt
COc1cccc(C(=O)Nc2ccc(-c3cn4cccnc4n3)cc2)c1OC | -19% | ? | ? | -5% | nt | 6%
CCN(CC)C(=O)C1=C(C)N(CCC2=CCCCC2)C(=O)C(CC(=O)NCCCCc2ccccc2)C1 (configuration not stated) | -8% | ? | ? | -9% | -6 | nt
COc1ccc(CCNC(c2ccc(F)cc2)c2nnc(-c3ccccc3Cl)o2)cc1OC (configuration not stated) | 18µM* | ? | ? | -20% | nt | 2%
Clc1ccccc1Cn1c(-c2cccs2)nc2ccccc21 | -3% | ? | ? | -4% | nt | 6%
Cc1cccc(NS(=O)(=O)c2ccc(C3CCCCC3)cc2)c1 | ? | 15µM* | 21µM* | -97% | -11 | 1%
COc1ccc(C(C(=O)NC(C)(C)C)N(C(=O)CNC(=O)c2cccs2)c2cccnc2)cc1OC (configuration not stated) | -4% | -12% | 2% | 7% | -1 | -13%

Screening results deposited in PubChem by National Center for Advancing Translational Sciences (NCATS).
